High-throughput results: PubChem BioAssay, National Center for Advancing Translational Sciences (NCATS)
The list is a sample of the results.
HepG2 viability = kills HepG2 cells in TGF-b inhibitor counter-screen | HepG2 CAGA-GFP viability, ATP luminescence, 18 h | AID 588856 | Potency, µM (titrated, usually from 46.1 µM), hits mostly cytotoxic | 410,000 compounds, 0.76% hits
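HepG2 CAGA-GFP cells (1000/well, DMEM with 1% FBS) received compound, then TGF-beta at 500 pg/mL final, and were incubated 18 hours at 37 degrees C. Viability was read by CellTiter-Glo luminescence. Media-only wells were set as complete cell-killing and DMSO as no toxicity.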
HT1080 IDH1KD tx = toxicity to HT-1080 IDH1 knockdown cells (counter line). HT-1080 IDH1 knockdown viability, ATP luminescence, 48 h. Potency, µM (titrated, usually from 46.1 µM), most hits filed as cytotoxic. 360,000 compounds, 2% hits
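Cytotoxicity counter-line: IDH1KD HT-1080, 48 h, CellTiter-Glo. Curves classed by r2, magnitude and activity.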
ATXN2 expr inh = inhibitors of ATXN2 expression. HEK-293 ATXN2-luciferase reporter, luminescence, 24 h. Potency, µM (titrated, usually from 57 µM), most hits filed as inhibitors. 360,000 compounds, 0.72% hits; also: nearly all actives have a fitted effect of over 55% in size
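ATXN2-luciferase reporter cells (luciferase flanked by upstream and downstream ATXN2 gene portions) were treated 24 h at 37 °C with compounds at up to 57 uM. SteadyGlo luminescence gave expression; GF-AFC fluorescence gave viability.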
HT1080-NT tox = kills 2HG-producing HT-1080-NT fibrosarcoma cells; HT-1080-NT fibrosarcoma viability, CellTiter-Glo ATP luminescence, 48 h; Potency, µM (doses to about 46.1 µM), hits mostly cytotoxic; 360,000 compounds, 1.6% hits;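 also: NT is the 2HG producing partner of a matched IDH1 knockdown line; nearly all actives have a fitted effect of over 55% in size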
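A 48-hour cytotoxicity screen used HT-1080-NT cells plated 2 hours before compound delivery. ATP-based CellTiter-Glo luminescence measured viability, normalized to DMSO and no-cell controls.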
TGFb inhibitor = inhibitors of TGF-b signaling; AID 588855; Potency, µM (series often up to 46.1 µM), usual class: inhibitors; HepG2 CAGA-GFP TGF-b/SMAD3 reporter, GFP fluorescence, 18 h; TGF-beta stimulated, 500 pg/mL final; 410,000 compounds, 1.2% hits; also: nearly all actives have a fitted effect of over 65% in size
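GFP signal (ex488/em500-530) from TGF-beta-stimulated HEPG2 CAGA-GFP cells, 500 pg/mL final, 18 h at 37 degrees C in DMEM plus 1% FBS, normalized to unstimulated and DMSO-stimulated controls.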
S2 tox = viability counter-screen for ATXN expression inhibitors | S2 cells (HEK-293 line with an ATXN2-luciferase reporter) viability, CellTiter-Fluor protease fluorescence, 24 h | AID 651635 | Potency, µM (highest dose often 56.7 µM), actives largely listed as cytotoxic | 400,000 compounds, 0.49% hits; also: nearly all actives have a fitted effect of over 40% in size
EBOV entry S4 rt = Ebola virus entry blockers, screen 4 ratio channel | 170 compounds, 79% hits | AID 1117308 | shares compounds with ATXN2 expr inh | AC50, µM | Ebola pseudovirus entry assay, ratio channel; calls by dose curve
EBOV S4 blue = Ebola entry inhibition, blue channel, screen 4; shares compounds with ATXN2 expr inh; Ebola virus entry assay, blue channel fluorescence ratio; Channel: blue; calls only; 170 tested, under 10 active; AID 1117309; call rule not given here
EBOV entry S4 grn = Ebola entry inhibition, green channel, screen 4; calls only; AID 1117316; 170 tested, under 10 active; shares compounds with ATXN2 expr inh; Ebola virus entry reporter assay, green fluorescence channel; Channel: green; call rule not given here
Numbers stand for hits; . = inactive; ? = inconclusive; / = no result given; ! = not confirmed by another sample; [ ] = another dose, or the depositor's remark. Unless noted, calls follow the shape of the dose curve; as a rule, active = well fitted curve in the direction sought with a large enough effect; inconclusive = small, poorly fitted or top-dose-only effect, or another doubt; inactive = no such curve, though single readings can be large; an effect the other way counts as inactive or inconclusive.

SMILES	HepG2 viability	HT1080 IDH1KD tx	ATXN2 expr inh	HT1080-NT tox	TGFb inhibitor	S2 tox	others
O=C(NCCN1CCC(n2c(=O)[nH]c3ccccc32)CC1)c1ccc2ccccc2c1	/	?	?	.	/	?
c1ccc(CNC2CCCCCCC2)cc1 (tested in a mixture with another compound)	.	.	.	.	.	.
CN(C)c1ccccc1	.	.	/	.	.	.
COC(=O)c1cc(NC(=O)Cn2nc(-c3ccccc3)c3c(c2=O)CCCC3)cc(C(=O)OC)c1	.	/	.	/	?	.
O=C1NCN(c2ccccc2)C12CCNCC2	.	.	.	.	.	.
COC(=O)[C@H]1[C@H]2C[C@@H]3c4[nH]c5cc(OC)ccc5c4CCN3C[C@H]2C[C@@H](OC(=O)/C=C/c2cc(OC)c(OC)c(OC)c2)[C@@H]1OC	.	?	.	?	.	?
Cc1ccc(Cl)cc1N1CCN(CCN)CC1	.	.	.	.	.	.
Cc1ccccc1[N+](=O)[O-]	.	/	.	/	.	.
CCOC(=O)C(O)(c1ccc(N(C)C(=O)COc2ccccc2)cc1)C(F)(F)F (centres undefined)	.	.	.	.	.	.
O=c1[nH]c2cc(Cl)ccc2n1C1CCNCC1	/	/	.	/	/	.
O=C(NCCc1ccccc1)[C@@H]1CC=C[C@@H]2CCN(Cc3ccc(Cl)c(Cl)c3)C(=O)[C@@H]21	.	.	.	.	?	/
COc1cccc2c1[C@]13CCN(CC4CC4)[C@H](C2)[C@]1(OC)CCC(=O)C3	/	/	.	/	/	/
C[C@]12CCC3C(CC[C@H]4C[C@@H](O)CC[C@]34C)[C@H]1C=CC2=O (some centres undefined)	.	?	.	.	?	.
CC(C)c1ccc2nc3sc(C(=O)N4CCc5ccccc5C4)c(N)c3cc2c1	.	?	.	?	.	/
O=C(O)[C@H](O)[C@@H](O)C(=O)O	.	.	.	.	.	.
O=S(=O)(c1ccc(Cl)cc1)N1CN2CCN(C2)C1	.	.	.	.	.	.
CN1CCC2(CC1)c1ccccc1-c1ccccc12	.	.	.	.	.	.
CC(CNC1CCCCC1)OC(=O)c1ccccc1 (centres undefined)	.	.	.	.	.	.	EBOV entry S4 rt=.;EBOV S4 blue=.;EBOV entry S4 grn=.
CCOP(=O)(c1ccc(N(C)C)cc1)C(O)c1cccnc1 (centres undefined)	.	.	.	.	.	.
CCCCOP(=O)(OCCCC)C(Nc1ccc(C(=O)OCC)cc1)c1ccncc1 (centres undefined)	.	.	.	?	?	.
CC(C)CC1C(=O)N(Cc2cn(CC3CCCCC3)nn2)CCS(=O)(=O)N1Cc1ccc(-c2ccc(F)nc2)cc1 (centres undefined)	.	.	?	.	.	?
O=C(O)c1ccc2[nH]cc(CCCCN3CC=C(c4ccccc4)CC3)c2c1	/	/	.	/	/	.
O=C(Cc1ccccc1)OCCN1CCCCC1	.	.	.	.	?	.
CCC(=O)OC1(c2ccccc2)CCN(C)CC1	/	/	.	/	/	.
CC12CC[C@H]3[C@@H](CCC4(O)C[C@H](O)CCC34/C=N/NC(=O)Cc3ccccc3)C1(O)CCC2C1=CC(=O)OC1 (some centres undefined)	.	?	?	?	.	.
SMILES	HepG2 viability	HT1080 IDH1KD tx	ATXN2 expr inh	HT1080-NT tox	TGFb inhibitor	S2 tox	others
NCCCC(O)(P(=O)(O)O)P(=O)(O)O	/	/	.	/	/	.	EBOV entry S4 rt=.;EBOV S4 blue=.;EBOV entry S4 grn=.
CN1[C@H]2CC(=O)C[C@@H]1[C@@H](O)C2	/	/	/	/	/	.
CC1CCN(C(=O)N2c3ccccc3Sc3ccccc32)CC1	.	.[9.24 µM]	.	?	?	.
O=C(Nc1ccc(OC(F)(F)F)cc1)C1CCN(S(=O)(=O)c2cccs2)CC1	.	/	?	/	?	?
CCCN(CCC)C(=O)Cc1c(-c2ccc(Cl)cc2)nc2ccc(Cl)cn12	/	/	.	/	/	?
CN(C)c1ccc(C=C2C(=O)NC(=O)NC2=O)cc1	.	.	.	.	.	.
CCOC(=O)[C@]12Cc3cc(OC)ccc3[C@H]1N(CC(=O)OC)C(=O)c1ccccc12	/	.	.	.	/	?
Cc1nnc2n1-c1sc(CCC(=O)N3CCOCC3)cc1C(c1ccccc1Cl)=NC2	/	/	.	/	/	?
C[C@@]12CC3CC(N)(C1)C[C@@](C)(C3)C2	/	/	/	/	/	.
Clc1ccc2c(N3CCNCC3)ccnc2c1	.	.	.	.	.	.
COc1cc([C@@H]2c3cc4c(cc3C[C@H]3COC(=O)[C@@H]32)OCO4)cc(OC)c1O	.	/	/	/	.	/
CN1C[C@H](CNC(=O)OCc2ccccc2)C[C@H]2c3cccc4c3c(cn4C)C[C@@H]21	/	/	/	/	/	.
COc1cc(CC#N)cc(OC)c1OC	/	/	.	/	/	.
COc1ccc(C)cc1NC(=O)C1CCN(S(=O)(=O)c2ccc3[nH]c(=O)oc3c2)CC1	.	/	.	/	.	.
COc1cccc2c1C(=O)c1c(O)c3c(c(O)c1C2=O)C[C@@](O)(C(C)=O)C[C@@H]3O[C@H]1C[C@H](N)[C@H](O)[C@H](C)O1	.	0.15µM	10µM!	0.073µM	?	?	EBOV entry S4 rt=2.4µM;EBOV S4 blue=.;EBOV entry S4 grn=.
O=C(Cn1c(=O)oc2cc(S(=O)(=O)N3CCCCC3)ccc21)NCc1ccc(Cl)cc1	.	/	?	/	?	?
CC(C)(C)n1ncc2c(=O)n(Cc3cccc(Cn4cnc5c(cnn5C(C)(C)C)c4=O)c3F)cnc21	.	/	.	/	?	.
ClCCN(CCCl)c1ccc(C=Nc2ccncc2)cc1	.	/	/	/	.	/
CCOc1cc2c(cc1OCC)-n1cccc1C(c1ccccc1OC)NC2 (centres undefined)	.	.	.	.	.	.
CNC(=O)Oc1cccc2ccccc12	.	/	.	/	.	.
